Compounds without any hit were thinned out: in the full panel of roughly 79,000, 15% have a hit. A number with no mark means an inactive call. Activity calls are given as the source filed them. Rule as the data show it: active = growth inhibition above about 70%; inactive = the rest.

The nature of the experiment: NCI Yeast Anticancer Drug Screen. Data for the bub3 strain (AID 167). The note with it: S. cerevisiae bub3 mutant strain, at 50.0 µM, active compounds read high. As for the experimental part:
Growth inhibition of yeast strains with defined genetic alterations is measured as a screen for potential anti-cancer activity. Selected strains with alterations in DNA damage repair or cell cycle control were exposed to compounds and growth inhibition was measured relative to vehicle treated controls. The strain used in this assay is bub3
For the molecule `C[C@]12CC[C@@H]3C4=CC(=O)CC[C@@H]4CC[C@H]3[C@@H]1CC[C@@H]2O`, the growth inhibition was 4.8%.

As to `[Cu+2].[NH-]c1ccccc1C(=O)O.[NH-]c1ccccc1C(=O)O`, the growth inhibition was -27.1%.

Regarding `CC1CCCCN1CCCN=C(N)N[N+](=O)[O-]` (stereo not given), the growth inhibition was 18.1%.

In the case of `CC(Cc1ccc(O)cc1)NCC(O)c1cc(O)cc(O)c1` (stereo not given), the growth inhibition is 16.4%.

In the case of `CC1CN=C(NCc2ccccc2)S1` (stereo not given), the growth inhibition is -1.05%.

As for `CC(C)N([PH2+]N(C(C)C)C(C)C)C(C)C.[C-]#[O+].[C-]#[O+].[C-]#[O+].[C-]#[O+].[C-]#[O+].[Mo]`, the growth inhibition is 6.35%.

Regarding `O=C1NC(=O)C(C(=O)C(=O)Nc2cccc(C(F)(F)F)c2)C(=O)N1`, the growth inhibition is -31%.

`CC(=O)CC(C)=O.CC(=O)CC(C)=O.CC(=O)CC(C)=O.CC(=O)CC(C)=O.[Zr]`: the growth inhibition was 38.6%.

For `O=C(Nc1ccccc1)c1ccc([As](c2ccc(C(=O)Nc3ccccc3)cc2)c2ccc(C(=O)Nc3ccccc3)cc2)cc1`, the growth inhibition was -19.2%.

Take `CCCCNC(=O)C(Cl)Cl`: the growth inhibition was -14.8%.

In the case of `COc1ccc(CC(C)NO)cc1` (stereo not given), the growth inhibition is 2.35%.

Regarding `O=C(O)C(F)(F)C(F)(Cl)C(F)(F)C(F)(Cl)C(F)(F)Cl` (stereo not given) (tested in a mixture with another compound), the growth inhibition is 1.1%.

`c1cc2c(cc1[C@@H]1OC[C@@H]3[C@H]1CO[C@H]3c1ccc3c(c1)OCO3)OCO2`: the growth inhibition was 65.5%.

For the molecule `COc1ccccc1CCN`, the growth inhibition is -21.2%.

Regarding `CC[C@H]1CN2CCc3cc(OC)c(OC)cc3[C@@H]2C[C@@H]1C[C@H]1NCCc2c1[nH]c1ccc(O)cc21`, the growth inhibition was -26.9%.

Take `CCOP(=O)(OCC)Oc1ccncc1`: the growth inhibition is 7.75%.

In the case of `COc1cc2c(cc1OC)C13CCN4CC5CCOC6CC(=O)N2C1C6C5CC43` (stereo not given), the growth inhibition is -7.5%.

For `COC(=O)CP(=O)(OC)OC`, the growth inhibition was 1%.

As for `C[CH2][Sn]([CH2]C)([S]c1nc(O)cc(=O)[nH]1)[S]c1nc(O)cc(=O)[nH]1`, the growth inhibition was 21.9%.

Take `OCCN1CCN(c2cccc(Cl)c2)CC1`: the growth inhibition was -8.05%.

Consider `CC(=O)CC(C)=O.CC(=O)CC(C)=O.CC(=O)CC(C)=O.[Tb]`, for which the growth inhibition was -2.95%.

On to `Cn1nnc(C(N)=O)n1`, for which the growth inhibition is -4.2%.

For `CCOP(=O)(O)OCC.[Y]`, the growth inhibition was 6.5%.

For `CC(C)(C)C(=O)CP(=O)(O)O` (tested in a mixture with another compound), the growth inhibition was 10.2%.

`CC(=O)N(N=O)c1cc(Cl)ccc1Cl`: the growth inhibition is -5.5%.

On to `NC(N)=NC(N)=Nc1ccc(Cl)cc1`, for which the growth inhibition was -1.9%.

For the molecule `O=C(O)C(O)(c1ccccc1)c1ccsc1` (stereo not given), the growth inhibition is 1.95%.

As for `Cc1ccccc1/C(=C/c1ccc([N+](=O)[O-])cc1)C(=O)Nc1ccc(S(=O)(=O)F)cc1`, the growth inhibition is 96.5% (active).

Regarding `Cc1ccc(NC(=O)N(C)N=O)cc1`, the growth inhibition was -6.05%.

With `CCN(CC)C(=O)CCNC(C)Cc1c[nH]c2ccccc12` (stereo not given), the growth inhibition was 8.85%.

As to `NCCc1c[nH]c2ccccc12`, the growth inhibition is -0.75%.

`CCC(C)OC(=O)Nc1cccc(OC(=O)NC)c1` (stereo not given): the growth inhibition was -1.6%.

As to `COc1ccc2c(c1)C1(C=N2)CCN(C(C)=O)CC1`, the growth inhibition was -9.75%.

In the case of `Cc1ccc(C(O)(c2ccc(C)cc2)c2ccccn2)cc1`, the growth inhibition was 9.45%.

For `COc1ccc2c(c1O)C1=CC(=O)CC[C@]13CCN(C)[C@H]3C2`, the growth inhibition is -15.2%.

Consider `O=C(Nc1cc(Cl)c(Cl)cc1Cl)C(=O)C1C(=O)NC(=S)NC1=O`, for which the growth inhibition was 12.9%.

Turning to `Nn1cnnc1`, the growth inhibition was -3.05%.

For the molecule `Oc1c(Cl)cc(Cl)cc1C1N(Cc2ccc(N(CCCl)CCCl)cc2Cl)CCCN1Cc1ccc(N(CCCl)CCCl)cc1Cl`, the growth inhibition was -4%.

Consider `Cl.[O-]c1cccc2cccnc12.[O-]c1cccc2cccnc12.[O-]c1cccc2cccnc12.[O-]c1cccc2cccnc12.[Ti+4]`, for which the growth inhibition was 92% (active).

`COc1cc2c(cc1O)CC1c3c(cc(O)c(OC)c3-2)CCN1C` (stereo not given): the growth inhibition was -26.1%.
